This passage reports growth results from PubChem BioAssay (NCI).

Among the test systems are NCI-H23 lung; NCI-H226 lung; NCI-H322M lung; HOP-62 NSCLC; NCI-H460 lung; HOP-92 NSCLC; NCI-H522 lung; A549/ATCC NSCLC; 786-0 renal; COLO 205 colon.
Experiment in all cases: NCI-60 one-dose screen, 48 h (100 = growth as untreated, 0 = no growth, -100 = all killed)
Holding throughout (details): 10 µM

SMILES strings stand for the structures. The panel holds about 83,000 compounds, 20% with a hit somewhere; the sample as a whole holds those more often.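 The endpoint reported here, percent growth, reads 100 for growth as untreated, 0 for no net growth and -100 for all cells dead.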 Values without a mark were called inactive. Calls of active or inactive are those of the source. How the source made its calls: active means growth percent below 10; inactive means the rest.

As for `CCCCCCCC[N+]12CN3CN(CN(C3)C1)C2`, the growth with NCI-H23 lung is 92%; in the assay with NCI-H226 lung it was 98.2%; in the assay with NCI-H322M lung, 84.8%; in the assay on HOP-62 NSCLC it was 102%; with NCI-H460 lung it was 101%; in the assay with HOP-92 NSCLC, 85.9%. Besides, the growth in the assay with NCI-H522 lung is 97.9%; in the assay with A549/ATCC NSCLC it was 97.8%; in the assay with 786-0 renal, 89.5%; in the assay on COLO 205 colon, 104%.

Take `O=[N+]([O-])c1ccc(N(CCO)CCO)c2c1no[n+]2[O-]`: the growth with NCI-H23 lung was 10.1%; with NCI-H226 lung it was 0.462% (active); with NCI-H322M lung, -16% (active); in the assay with HOP-62 NSCLC it was -34.1% (active); in the assay with NCI-H460 lung it was -26.2% (active); in the assay with HOP-92 NSCLC, -35.5% (active). In addition, the growth with NCI-H522 lung is -62% (active); with A549/ATCC NSCLC, 4% (active); in the assay with 786-0 renal, -31.5% (active); with COLO 205 colon, -93.3% (active).

As to `COC1CC2C=C(C)/C=C/C=C/C(=O)NC(c3ccccc3)C/C=C/CCC(O)CC(=O)C2=C1O` (stereo not given), the growth was -73.5% (active) in the assay with NCI-H23 lung; -61.6% (active) in the assay on NCI-H226 lung; -92.8% (active) in the assay with NCI-H322M lung; -91.6% (active) with HOP-62 NSCLC; -73.3% (active) in the assay with NCI-H460 lung; -86.6% (active) in the assay with HOP-92 NSCLC. Moreover, the growth in the assay on A549/ATCC NSCLC was -82.7% (active); in the assay on 786-0 renal, -94.3% (active); in the assay with COLO 205 colon, -79.1% (active).

Take `CC(C)C1(NC(=O)C2CC3c4cccc5[nH]cc(c45)CC3N(C)C2)OC2(O)C3CCCN3C(=O)C(Cc3ccccc3)N2C1=O` (stereo not given): the growth is 99.4% in the assay with NCI-H23 lung; 103% in the assay with NCI-H226 lung; 118% with NCI-H322M lung; 110% in the assay on HOP-62 NSCLC; 109% with NCI-H460 lung; 82.1% with NCI-H522 lung. For the same compound, the growth was 107% in the assay with A549/ATCC NSCLC, 96.3% with 786-0 renal and 106% with COLO 205 colon.

As for `O=C(CCl)Nc1ccc(Cl)cc1`, the growth was 28.4% in the assay with NCI-H23 lung; 50.7% with NCI-H226 lung; 78.3% with NCI-H322M lung; 75.1% in the assay on HOP-62 NSCLC; 57.8% with HOP-92 NSCLC; -96.3% (active) in the assay with NCI-H522 lung. For the same compound, the figures for the growth with A549/ATCC NSCLC, with 786-0 renal and in the assay on COLO 205 colon were 85.1%, 44.7% and 52.3%, respectively.

As to `COc1ccccc1/C=C/[N+](=O)[O-]`, the growth in the assay with NCI-H23 lung was 74.9%; in the assay on NCI-H226 lung it was 96.1%; in the assay on NCI-H322M lung, 102%; in the assay with HOP-62 NSCLC it was 97.1%; in the assay with NCI-H460 lung, 74.4%; with NCI-H522 lung, 62.6%. The growth in the assay with A549/ATCC NSCLC is 75.5%; in the assay on 786-0 renal it was 93.1%; with COLO 205 colon, 79.3%.

For the compound `NC(=O)c1cc([N+](=O)[O-])c(Cl)c([N+](=O)[O-])c1`, the growth is 88.6% in the assay with NCI-H23 lung; 102% with NCI-H226 lung; 109% in the assay on NCI-H322M lung; 105% in the assay on HOP-62 NSCLC; 14.1% in the assay with HOP-92 NSCLC; -4.01% (active) in the assay on NCI-H522 lung. The growth was 98.4% with A549/ATCC NSCLC, 91.2% in the assay with 786-0 renal and -71.1% (active) in the assay with COLO 205 colon.

Regarding `COc1cc([N+](=O)[O-])c2ncccc2c1[N+](=O)[O-]`, the growth was 73.4% in the assay on NCI-H23 lung; 77.1% in the assay on NCI-H226 lung; 103% in the assay on NCI-H322M lung; 105% with HOP-62 NSCLC; 87.3% in the assay on NCI-H460 lung; 95.7% in the assay on HOP-92 NSCLC. Moreover, the growth is -47.9% (active) in the assay on NCI-H522 lung, 97.9% in the assay with A549/ATCC NSCLC, 77.7% with 786-0 renal and 86.1% in the assay with COLO 205 colon.

`C#CC1(O)CCC(C(C)(C)C)CC1` (stereo not given): the growth in the assay with NCI-H23 lung is 105%; in the assay with NCI-H226 lung, 111%; with NCI-H322M lung, 110%; in the assay on HOP-62 NSCLC it was 115%; with HOP-92 NSCLC it was 87.9%; with NCI-H522 lung, 122%. Moreover, the growth with A549/ATCC NSCLC is 94.2%; in the assay on 786-0 renal, 107%; with COLO 205 colon, 114%.

For the compound `COc1cc2c(c(OC)c1OC)-c1ccc(O)c(=O)cc1[C@@H](NC(C)=O)CC2`, the growth is 65.1% in the assay on NCI-H23 lung; 68.9% with NCI-H226 lung; 57.5% with NCI-H322M lung; 28.9% with HOP-62 NSCLC; 24.6% in the assay on NCI-H460 lung; 31.9% in the assay on A549/ATCC NSCLC. Besides, the growth in the assay with 786-0 renal is 68.9%; with COLO 205 colon, 72.6%.

`COS(=O)(=O)c1ccccc1`: the growth was 98.5% in the assay with NCI-H23 lung; 107% in the assay with NCI-H226 lung; 106% in the assay on NCI-H322M lung; 102% in the assay on HOP-62 NSCLC; 112% in the assay with NCI-H460 lung; 105% in the assay on HOP-92 NSCLC. The growth is 111% with NCI-H522 lung, 105% in the assay with A549/ATCC NSCLC, 115% in the assay on 786-0 renal and 113% with COLO 205 colon.

In the case of `C=C1C(=O)O[C@@H]2C[C@@H](C)[C@@H]3C=CC(=O)[C@@]3(C)[C@@H](O)[C@H]12`, the growth with NCI-H23 lung was -36.3% (active); in the assay on NCI-H226 lung it was -38.6% (active); with NCI-H322M lung, -24.7% (active); in the assay with HOP-62 NSCLC, -44.6% (active); in the assay with NCI-H460 lung, -26.4% (active); with NCI-H522 lung it was -81.2% (active). In addition, the figures for the growth with A549/ATCC NSCLC, with 786-0 renal and with COLO 205 colon were -3.45% (active), -71.6% (active) and -95% (active), respectively.

Regarding `Cc1cc(C)c(C[N+](C)(C)C)c(C)c1C`, the growth in the assay with NCI-H23 lung was 3.56% (active); with NCI-H226 lung, 11.7%; with NCI-H322M lung, 1.22% (active); with HOP-62 NSCLC, 5.53% (active); with NCI-H460 lung, 5.07% (active); in the assay on NCI-H522 lung it was -39.5% (active). Further, the figures for the growth in the assay on A549/ATCC NSCLC, with 786-0 renal and with COLO 205 colon were 5.53% (active), 4.58% (active) and 0.186% (active), respectively.
